Screen size: about 5,500 compounds; about 2,000 (36%) were called active. Another 18% or so got no clear call; they are omitted. Rule as the data show it: active = normalized growth mostly below about 0.91 (no sharp cut-off); inconclusive = no clear call, values can overlap the other calls; inactive = mostly above about 0.92. This is one part of the list.
Experiment: chemical genetic growth profiling, strain panel (AID 1159580);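 also: tested at 20 µM; growth read once vehicle control cultures reached saturation at 30 °C; 1 = growth at the plate median or of vehicle wells; lower values mean less growth of the strain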
Conditions: growth OD

Measured: normalized growth

CCC(=O)O[C@H]1CCC2C3CCc4cc(O)ccc4C3CC[C@@]21C (some centres undefined)
inactive: S. cerevisiae deletion strains, locus YJL187C, strain SWE1, stronger effect = lower value 0.995 | S. cerevisiae deletion strains, locus YJR043C, strain POL32, stronger effect = lower value 0.974 | S. cerevisiae deletion strains, locus YJR075W, strain HOC1, stronger effect = lower value 0.948 | S. cerevisiae deletion strains, locus YKL009W, strain mrt4, stronger effect = lower value 0.986 | S. cerevisiae deletion strains, locus YKL068W, stronger effect = lower value 1 | S. cerevisiae deletion strains, locus YKL085W, strain MDH1 (second series), stronger effect = lower value 0.936 | S. cerevisiae deletion strains, locus YKL085W, strain MDH1, stronger effect = lower value 0.936 | S. cerevisiae deletion strains, locus YKL160W, strain elf1, stronger effect = lower value 0.984 | S. cerevisiae deletion strains, locus YKL190W, strain CNB1, stronger effect = lower value 1 | S. cerevisiae deletion strains, locus YKR001C, strain vps1, stronger effect = lower value 0.927 | S. cerevisiae deletion strains, locus YKR026C, strain gcn3, stronger effect = lower value 0.971 | S. cerevisiae deletion strains, locus YKR091W, strain srl3, stronger effect = lower value 0.964 | S. cerevisiae deletion strains, locus YLL001W, strain dnm1, stronger effect = lower value 0.997 | S. cerevisiae deletion strains, locus YLL026W, stronger effect = lower value 1 | S. cerevisiae deletion strains, locus YLL041C, strain sdh2, stronger effect = lower value 1.01 | S. cerevisiae deletion strains, locus YLR027C, strain aat2, stronger effect = lower value 0.966 | S. cerevisiae deletion strains, locus YLR039C, strain RIC1, stronger effect = lower value 0.771 | S. cerevisiae deletion strains, locus YLR102C, strain apc9, stronger effect = lower value 1 | S. cerevisiae deletion strains, locus YLR221C, strain rsa3, stronger effect = lower value 0.967 | S. cerevisiae deletion strains, locus YLR258W, strain gsy2, stronger effect = lower value 1 | S. cerevisiae deletion strains, locus YLR262C, strain YPT6, stronger effect = lower value 0.797 | S. cerevisiae deletion strains, locus YLR268W, strain sec22, stronger effect = lower value 0.991 | S. cerevisiae deletion strains, locus YLR320W, strain mms22, stronger effect = lower value 0.969 | S. cerevisiae deletion strains, locus YLR330W, strain CHS5, stronger effect = lower value 0.984 | S. cerevisiae deletion strains, locus YLR342W, strain FKS1, stronger effect = lower value 0.972 | S. cerevisiae deletion strains, locus YLR357W, strain rsc2, stronger effect = lower value 0.954 | S. cerevisiae deletion strains, locus YLR370C, strain arc18, stronger effect = lower value 0.975 | S. cerevisiae deletion strains, locus YLR371W, strain rom2, stronger effect = lower value 1 | S. cerevisiae deletion strains, locus YLR384C, strain iki3, stronger effect = lower value 0.994 | S. cerevisiae deletion strains, locus YLR418C, strain cdc73, stronger effect = lower value 0.937 | S. cerevisiae deletion strains, locus YML016C, strain PPZ1, stronger effect = lower value 0.997 | S. cerevisiae deletion strains, locus YML032C, strain rad52, stronger effect = lower value 0.985 | S. cerevisiae deletion strains, locus YML124C, strain tub3, stronger effect = lower value 1 | S. cerevisiae deletion strains, locus YMR058W, strain fet3, stronger effect = lower value 0.977 | S. cerevisiae deletion strains, locus YMR078C, strain ctf18, stronger effect = lower value 1.02 | S. cerevisiae deletion strains, locus YMR125W, strain sto1, stronger effect = lower value 0.982 | S. cerevisiae deletion strains, locus YMR129W, stronger effect = lower value 0.979 | S. cerevisiae deletion strains, locus YMR205C, strain PFK2, stronger effect = lower value 0.929 | S. cerevisiae deletion strains, locus YMR223W, strain ubp8, stronger effect = lower value 0.956 | S. cerevisiae deletion strains, locus YMR231W, strain pep5, stronger effect = lower value 1.01 | S. cerevisiae deletion strains, locus YMR307W, strain GAS1, stronger effect = lower value 0.766 | S. cerevisiae deletion strains, locus YNL067W, strain RPL9B, stronger effect = lower value 0.974 | S. cerevisiae deletion strains, locus YNL071W, strain lat1, stronger effect = lower value 0.969 | S. cerevisiae deletion strains, locus YNL209W, strain ssb2, stronger effect = lower value 0.984 | S. cerevisiae deletion strains, locus YNL248C, strain rpa49, stronger effect = lower value 0.991 | S. cerevisiae deletion strains, locus YNL250W, strain rad50, stronger effect = lower value 0.998 | S. cerevisiae deletion strains, locus YNL271C, strain bni1, stronger effect = lower value 1.01 | S. cerevisiae deletion strains, locus YNL298W, strain CLA4, stronger effect = lower value 0.999 | S. cerevisiae deletion strains, locus YNL307C, strain MCK1, stronger effect = lower value 0.935 | S. cerevisiae deletion strains, locus YNL322C, strain KRE1 (second series), stronger effect = lower value 0.977 | S. cerevisiae deletion strains, locus YNR049C, strain mso1, stronger effect = lower value 0.986 | S. cerevisiae deletion strains, locus YNR052C, strain pop2, stronger effect = lower value 1 | S. cerevisiae deletion strains, locus YOL006C, strain TOP1, stronger effect = lower value 0.958 | S. cerevisiae deletion strains, locus YOL012C, strain htz1 1.25 | S. cerevisiae deletion strains, locus YOL147C, strain pex11, stronger effect = lower value 1 | S. cerevisiae deletion strains, locus YOR001W, strain rrp6, stronger effect = lower value 0.98 | S. cerevisiae deletion strains, locus YOR061W, strain CKA2, stronger effect = lower value 0.935 | S. cerevisiae deletion strains, locus YOR069W, strain VPS5, stronger effect = lower value 0.996 | S. cerevisiae deletion strains, locus YOR070C, strain gyp1, stronger effect = lower value 1 | S. cerevisiae deletion strains, locus YOR080W, strain dia2, stronger effect = lower value 0.979 | S. cerevisiae deletion strains, locus YOR083W, strain WHI5, stronger effect = lower value 0.976 | S. cerevisiae deletion strains, locus YOR106W, strain vam3, stronger effect = lower value 0.978 | S. cerevisiae deletion strains, locus YOR136W, strain idh2, stronger effect = lower value 1.02 | S. cerevisiae deletion strains, locus YOR144C, strain elg1, stronger effect = lower value 1.01 | S. cerevisiae deletion strains, locus YOR184W, strain ser1, stronger effect = lower value 0.96 | S. cerevisiae deletion strains, locus YOR265W, strain rbl2, stronger effect = lower value 0.994 | S. cerevisiae deletion strains, locus YOR270C, strain vph1, stronger effect = lower value 0.911 | S. cerevisiae deletion strains, locus YOR290C, strain snf2, stronger effect = lower value 0.939 | S. cerevisiae deletion strains, locus YOR316C, strain cot1, stronger effect = lower value 1.01 | S. cerevisiae deletion strains, locus YPL051W, strain arl3, stronger effect = lower value 1 | S. cerevisiae deletion strains, locus YPL078C, strain atp4, stronger effect = lower value 0.992 | S. cerevisiae deletion strains, locus YPL240C, strain hsp82, stronger effect = lower value 1 | S. cerevisiae deletion strains, locus YPR119W, strain clb2, stronger effect = lower value 0.995 | S. cerevisiae deletion strains, locus YPR141C, strain kar3, stronger effect = lower value 1.02 | S. cerevisiae deletion strains, locus YPR163C, strain tif3, stronger effect = lower value 1.02 | S. cerevisiae deletion strains, locus YPR167C, strain met16, stronger effect = lower value 1.01 | S. cerevisiae deletion strains, strain wtn01, stronger effect = lower value 1
active: S. cerevisiae deletion strains, locus YJR066W, strain TOR1, stronger effect = lower value 0.728 | S. cerevisiae deletion strains, locus YLR058C, strain SHM2, stronger effect = lower value 0.871 | S. cerevisiae deletion strains, locus YLR113W, strain HOG1, stronger effect = lower value 0.287 | S. cerevisiae deletion strains, locus YLR262C, strain YPT6 (second series), stronger effect = lower value 0.676 | S. cerevisiae deletion strains, locus YLR342W, strain FKS1 (second series), stronger effect = lower value 0.785 | S. cerevisiae deletion strains, locus YML120C, strain ndi1, stronger effect = lower value 0.881 | S. cerevisiae deletion strains, locus YNL183C, strain NPR1, stronger effect = lower value 0.755 | S. cerevisiae deletion strains, locus YNL233W, strain BNI4, stronger effect = lower value 0.784 | S. cerevisiae deletion strains, locus YOR231W, strain MKK1, stronger effect = lower value 0.483 | S. cerevisiae deletion strains, locus YPL106C, strain sse1, stronger effect = lower value 0.839 | S. cerevisiae deletion strains, locus YPL256C, strain CLN2, stronger effect = lower value 0.643 | S. cerevisiae strains, strain wild type, stronger effect = lower value 0.884

— PubChem BioAssay AID1159580 (chemical genetic matrix, 2015)
